In the library only some 2.3% were active in any assay of this set; here they are far more common.
GLP1R ag: GLP-1 receptor (human) agonism. HEK293 GLP-1R CRE-luciferase, luminescence, 4-6 h; cells express a hypersensitive GLP-1R form. Potency, µM (titrated, usually from 45.6 µM), without a hit: at the highest dose activation, hits mostly activators. 0.007% of 380,000 active. P43220; note: % of control where 0% means no effect
Target sequence (P43220 whole entry, looked up): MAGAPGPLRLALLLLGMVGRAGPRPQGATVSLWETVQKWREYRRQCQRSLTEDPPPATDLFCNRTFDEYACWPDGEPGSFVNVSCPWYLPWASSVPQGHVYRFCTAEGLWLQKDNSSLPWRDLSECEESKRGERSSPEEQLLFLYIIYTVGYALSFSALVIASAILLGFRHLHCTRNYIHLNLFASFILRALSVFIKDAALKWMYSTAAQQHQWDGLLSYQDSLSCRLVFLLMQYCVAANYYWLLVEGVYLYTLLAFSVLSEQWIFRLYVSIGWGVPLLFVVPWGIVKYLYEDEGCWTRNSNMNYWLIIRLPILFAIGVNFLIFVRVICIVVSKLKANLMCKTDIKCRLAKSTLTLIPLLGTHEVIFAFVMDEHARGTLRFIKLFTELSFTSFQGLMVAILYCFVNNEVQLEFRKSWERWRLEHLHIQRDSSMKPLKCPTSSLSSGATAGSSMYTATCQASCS
Glioma ERSR ind: inducers of ER stress response in human glioma cells; U87-MG GRP78 promoter luciferase reporter, 16 h; Potency, µM, for inactives: at the top dose activation, usual class: activators; 0.02% of 420,000 active; note: series mostly up to about 76 µM; % of control where 0% means no effect; nearly all actives have a fitted effect of over 35% in size
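ERSR induction read as luciferase luminescence (Bright-Glo, 10 min at room temperature) in stably transfected human U87-MG glioma cells exposed to compounds for 16 h, using GRP78 as sensor.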
PTHR1 ag: agonists of human PTHR1 parathyroid hormone receptor. Q03431. HEK293 GP2 PTHR1 cells, GloSensor cAMP luminescence, 1 h. Potency, µM (doses to about 115 µM), for inactives: at the highest dose activation, usual class: activators. 0.075% of 410,000 active; note: nearly all actives have a fitted effect of over 55% in size
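HEK-293-derived GP2 cells expressing PTHR1 and a GloSensor cAMP reporter, 3,000/well, plated overnight, given luciferin plus IBMX (each 0.5 mM as added) for 1 h at 37 °C, then compound for 1 h at 37 °C. Luminescence was read after 15 min at room temperature.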
GLP1R inv ag: acts as inverse agonist at human GLP-1 receptor. Potency, µM (highest dose often 38.3 µM), for inactives: at the top dose activity change, negative = inhibition, actives largely listed as inhibitors. 1.6% of 410,000 active. P43220. HEK293 GLP-1R CRE-luciferase, luminescence, 24 h; GLP-1R form is constitutively active; note: % is set by controls: 0 for no effect and ±100 for the full control effect; nearly all actives have a fitted effect of over 55% in size
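Luminescence readout: a drop in cAMP-driven luciferase signal flags inverse agonism at a constitutively active GLP-1R stably expressed in HEK293. Compound exposure lasted 24 hr at 37 deg C, 5% CO2.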
GLS inh: glutaminase GLS (human) inhibition; GLS enzymatic activity, qHTS titration; Potency, µM (doses to about 45.5 µM), inactives show at the highest dose activity change, negative = inhibition, hits mostly inhibitors; 0.21% of 410,000 active; AID 624170; note: % is set by controls: 0 for no effect and ±100 for the full control effect
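Compounds were pin-transferred onto hKGA, after which L-glutamine (1 mM solution) and a detection mix of glutamate oxidase, HRP and Amplex Red were added. Initial and 30 min RT fluorescence reads were collected.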
12-LOX inh: blocks human arachidonate 12S-lipoxygenase. P18054. purified 12hLO, xylenol orange hydroperoxide absorbance. Potency, µM (top dose mostly 108 µM), for inactives: at the top dose activity change, negative = inhibition, usual class: inhibitors. 1.1% of 580,000 active. AID 1671190; note: % is set by controls: 0 for no effect and ±100 for the full control effect
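Hydroperoxide product was detected by ferrous iron/xylenol orange as the 573 to 405 nm absorbance ratio. Arachidonic acid at 40 uM (final) was turned over for 30 min at room temperature by 150 nM human 12hLO, pH 7.0 Hepes buffer, after 15 min compound preincubation.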
Starred values were filed as active, the others as inactive; i = inactive; ? = inconclusive; . = no result shown; [ ] = another dose, or the depositor's remark. Calls come from the whole dose curve; as a rule, active = well fitted curve in the direction sought with a large enough effect; inconclusive = small, poorly fitted or top-dose-only effect, or another doubt; inactive = no such curve, though single readings can be large; an effect the other way counts as inactive or inconclusive. Potency is the fitted concentration of half-maximal effect.

SMILES	GLP1R ag	Glioma ERSR ind	PTHR1 ag	GLP1R inv ag	GLS inh	12-LOX inh
CCc1ccc(C(=O)N2CCN(C(=O)c3nnn4c3COC(c3ccc(OC)cc3)C4)CC2)cc1 (configuration not stated)	.	.	.	.	.	8%
O=C(O)Cc1sc(N/N=C\c2ccccc2)nc1-c1ccccc1	1%	4%	-17%	-24%	-19%	45µM*
COc1ccc2nc(C)c(C(=O)NCCCC(N)=O)cc2c1	.	.	.	.	.	6%
O=C(Nc1cnc2ccccc2c1)c1ccncc1	-5%	-9%	i	?	-23%	5%
O=CC(O)C1OC(=O)C(O)C1O (configuration not stated)	1%	0%	i	7%	11µM*	4%
Cc1ccc(Cl)cc1NC(=S)NCCCSC1CCCCC1	4%	-3%	-28%	?	-1%	35µM*
c1ccc(CNCCC(Cc2ccccc2)c2ccco2)cc1 (configuration not stated)	-6%	-6%	-10%	8.9µM*	6%	-24%
COC(=O)c1ccc(OCc2cc(OC)c(Br)cc2OC)cc1	.	.	.	.	.	3%
CCN(C(=O)c1cccnc1)c1ccccc1	7%	-3%	-32%	13%	5%	10%
CCC(CC)C(=O)Nc1ccc(C)c(C)c1	.	.	.	.	.	24%
Cc1ccc2nc(-c3ccccc3)cc(C(=O)N3CCN(CC(=O)NC4CC4)CC3)c2c1	.	.	.	.	.	2%
O=C(O)c1ccccc1/C=N/NC(=O)c1cc(-c2ccco2)nc2ccccc12	-2%	-6%	-2%	-11%	1%	?
Nc1nccnc1C(=O)Nc1cccc(NC(=O)c2cccnc2)c1	.	.	.	.	.	15%
Cc1ccc(SCCNC(=S)Nc2cccc(Cl)c2C)cc1	.	.	.	.	.	32µM*
CCOc1cc(C2NC(=S)NC(C)=C2C(=O)Nc2ccccc2)ccc1O (configuration not stated)	8%	-4%	i	8%	?	?
CC/C(=N/NC(=O)C1CC1(c1ccc(C)cc1)c1ccc(C)cc1)c1ccccc1 (configuration not stated)	.	.	.	.	.	19%
O=C(CC1C(=O)N(c2ccccc2)C(=O)N1CCC1=CCCCC1)Nc1ccc(F)cc1 (configuration not stated)	.	-1%	i	10µM*	-6%	1%
O=C(Nc1ccccn1)c1csc2c1CCCC2	17%	3%	-4%	0%	12%	-2%
Cc1ccc(C)n1NC(=O)c1ccccc1Cl	-18%	-3%	-9%	6%	-7%	45µM*
COC(=O)c1ccc(NC(=O)C(NC(=O)c2ccc(C)cc2)C(C)C)c(C)c1 (configuration not stated)	.	.	.	.	.	1%
CCc1ccccc1NC(=O)c1sc(-n2nc(C)c(Cl)c2C)nc1C	.	.	.	.	.	35%
Cc1ccc(NC(=O)c2nn(Cc3ccccc3)c(=O)c3ccccc23)cc1	.	.	.	.	.	3%
CCC(CC)NCc1ccc2c(c1)c1ccccc1n2CC	-5%	6%	i	4.5µM*	-8%	0%
CCOC(=O)c1cccc(NS(=O)(=O)c2cc(-c3nn(C)c(=O)c4c3CCCC4)ccc2CC)c1	.	.	.	.	.	7%
O=C(Oc1ccc(Oc2ccccc2)cc1)C1CCCCC1	.	.	.	.	.	5%
SMILES	GLP1R ag	Glioma ERSR ind	PTHR1 ag	GLP1R inv ag	GLS inh	12-LOX inh
Cn1c(NCCCN2CCOCC2)nc2c1c(=O)n(Cc1ccc(Cl)cc1Cl)c(=O)n2C	2%	-7%	-25%	-13%	2.5µM*	0%
CC(NC(=O)c1ccc(Cl)cc1)C12CC3CC(CC(C3)C1)C2 (configuration not stated)	.	.	.	.	.	3%
COc1cc(C2OCC3C(c4ccc(OC5OC(CO)C(O)C(O)C5O)c(OC)c4)OCC23)ccc1O (configuration not stated)	-2%	-2%	-23%	-3%	42%	5µM*
CC(C)OCCCNC(=O)c1cc(=O)[nH]c2ccccc12	.	.	.	.	.	18%
CCn1nc(C(=O)NC(CC(=O)OC)c2ccc(F)cc2)c2ccccc2c1=O (configuration not stated)	.	.	.	.	.	-7%
O=C(O)c1ccc(Nc2nc3c(s2)CCCC3)cc1	-5%	-15%	-33%	1.8µM*	0%	-3%
c1ccc(C2CC(c3cccs3)=NN2c2ccccc2)cc1 (configuration not stated)	0%	-3%	-9%	10µM*	12%	?
CNC(=S)NNC(=O)CCn1nc(C)c(Br)c1C	-9%	-4%	i	0%	4%	21%
O=C1NC[C@H](Cc2ccccc2)N(C[C@H]2CCCN2C[C@H](Cc2ccccc2)N2C[C@H](Cc3ccc(O)cc3)N(CC3CCCCCC3)C(=O)C2=O)C1=O	-2%	11%	-3%	?	13%	?
CCCCOc1cccc(C(=O)NC(=S)Nc2cccc(NC(=O)c3ccccc3Cl)c2)c1	-1%	1%	i	29%	1%	11µM*
Cc1ccccc1NC(=O)c1c(C)[nH]c(=S)c(C#N)c1-c1ccco1	-8%	-5%	-14%	13%	9%	-24%
Cc1ccc2cc3cc(C(=O)N4CC(C)CC(C)C4)oc3nc2c1 (configuration not stated)	21%	-3%	i	7.9µM*	?	-21%
Cc1cc(-c2nc3ccccc3s2)ccc1N	-16%	-11%	-27%	7.9µM*	2%	-10%
Cc1nnc(SC(C)C(=O)Nc2ccc(F)c(Cl)c2)n1C (configuration not stated)	.	.	.	.	.	-3%
C=CCNc1nc(-c2ccc(O)c(C(N)=O)c2)cs1	11%	2%	-6%	0%	?	-119%
N/C(=N\OC(=O)c1ccc([N+](=O)[O-])cc1Cl)c1ccccn1	-8%	-10%	-95%	1.8µM*	5%	7%
Cc1ccc(NC(=O)Cn2sc3nc(C)cc(C)c3c2=O)c(Cl)c1	-1%	-2%	i	-20%	-17%	2µM*
O=C(CN1CCOCC1)Nc1cccc(C(=O)Nc2cccc(C(F)(F)F)c2)c1	-5%	-5%	-24%	-23%	-14%	4%
COc1ccccc1N1CC(C)(C)C(=O)N(C(=O)c2ccc(Cl)cc2)C1=S	-1%	19%	-20%	?	-19%	62%
Cn1cc(S(=O)(=O)c2ccccc2)c(=O)c2cc(F)c(N3CCN(c4ccc(F)cc4)CC3)cc21	.	-3%	61µM*	7%	5%	-9%
CCc1ccc(-c2cc(C(F)(F)F)on2)cc1S(=O)(=O)Nc1cc(OC)c(OC)c(OC)c1	.	.	.	.	.	-17%
CSc1ccc(/C=C/C(=O)c2ccc(NC(=O)c3ccccc3Cl)cc2)cc1	.	.	.	.	.	-10%
